Data reported in PMC5700166.

What was measured:
[1] = molecular target: T1, GST-Nv-NF-kB (Ser allele) (Nematostella vectensis, UniProt A7UNT2 2-411); experiment: protein-binding microarray (PBM); PBM: ~300 nM protein, 6 mM HEPES pH 7.8, 80 mM KCl, 0.5 mM EDTA, 0.5 mM EGTA, 6% glycerol, 35 ng/ul poly-dIdC, 1% milk, 1 h, room temperature; Ap Aiptasia and Nv Nematostella (sea anemones) / Co Capsaspora / Aq Amphimedon (sponge) / Dm Drosophila / Hu human; RHD is the Rel homology domain; high values mean tight binding; conditions: dsDNA, one strand shown
T1 sequence: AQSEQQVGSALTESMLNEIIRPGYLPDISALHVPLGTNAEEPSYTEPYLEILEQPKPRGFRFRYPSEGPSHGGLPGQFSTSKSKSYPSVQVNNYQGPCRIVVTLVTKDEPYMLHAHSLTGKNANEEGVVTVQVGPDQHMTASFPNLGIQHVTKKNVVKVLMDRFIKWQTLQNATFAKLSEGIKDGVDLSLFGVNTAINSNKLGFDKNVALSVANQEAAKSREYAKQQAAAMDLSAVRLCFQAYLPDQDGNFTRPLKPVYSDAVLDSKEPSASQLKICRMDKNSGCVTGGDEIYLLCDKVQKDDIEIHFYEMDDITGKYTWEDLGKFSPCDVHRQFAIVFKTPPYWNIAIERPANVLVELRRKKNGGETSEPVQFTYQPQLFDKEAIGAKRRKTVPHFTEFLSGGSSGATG

GST-Hu-p50 = GST-Hu-p50 (Homo sapiens, UniProt P19838 7-356); experiment: as above; conditions: dsDNA, one strand shown
GST-Hu-p50, sequence (P19838 7-356): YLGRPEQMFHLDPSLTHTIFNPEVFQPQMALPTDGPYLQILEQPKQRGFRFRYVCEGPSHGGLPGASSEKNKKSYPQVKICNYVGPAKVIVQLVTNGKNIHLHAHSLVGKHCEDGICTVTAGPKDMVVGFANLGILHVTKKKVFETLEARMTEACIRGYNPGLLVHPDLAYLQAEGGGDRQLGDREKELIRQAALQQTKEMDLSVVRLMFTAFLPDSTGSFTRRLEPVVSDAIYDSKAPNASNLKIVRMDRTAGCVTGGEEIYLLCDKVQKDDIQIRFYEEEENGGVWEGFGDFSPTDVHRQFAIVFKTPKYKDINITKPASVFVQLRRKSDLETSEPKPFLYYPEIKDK

Row | Sequence | binding signal [1] [z-score] | binding signal (GST-Hu-p50) [z-score]
1 | CCGATTAACATCAAATCATCCCCTGATGTTAATCGGGTCTTGATTCGCTTGACGCTGCTG | 6.16 | 4.63
2 | CCGATTAACATCAGGGACTCCCATGATGTTAATCGGGTCTTGATTCGCTTGACGCTGCTG | 3.88 | 3.34
3 | CCGATTAACATCAAGCATCCCCCTGATGTTAATCGGGTCTTGATTCGCTTGACGCTGCTG | 5.87 | 4.97
4 | CCGATTAACATCAGGATAATCCCTGATGTTAATCGGGTCTTGATTCGCTTGACGCTGCTG | 1.62 | 2.15
5 | CCGATTAACATCAGGGAATTAACTGATGTTAATCGGGTCTTGATTCGCTTGACGCTGCTG | 3.91 | 2.81
6 | CCGATTAACATCAGGCGAGTCCCTGATGTTAATCGGGTCTTGATTCGCTTGACGCTGCTG | 2.72 | 2.61
7 | CCGATTAACATCAAAAAAATACCTGATGTTAATCGGGTCTTGATTCGCTTGACGCTGCTG | 4.89 | 3.43
8 | CCGATTAACATCAAAAATCCCGATGATGTTAATCGGGTCTTGATTCGCTTGACGCTGCTG | 2.85 | 3.62
9 | CCGATTAACATCACGTTCCCCCCTGATGTTAATCGGGTCTTGATTCGCTTGACGCTGCTG | 5.78 | 5.15
10 | CCGATTAACATCACCAATTTCCCTGATGTTAATCGGGTCTTGATTCGCTTGACGCTGCTG | 6.05 | 3.76
11 | CCGATTAACATCAATTCCCATGATGATGTTAATCGGGTCTTGATTCGCTTGACGCTGCTG | 1.33 | 1.61
12 | CCGATTAACATCATTATGGGAAATGATGTTAATCGGGTCTTGATTCGCTTGACGCTGCTG | 2.21 | 2.18
13 | CCGATTAACATCACGAAAATCCCTGATGTTAATCGGGTCTTGATTCGCTTGACGCTGCTG | 4.09 | 4.05
14 | CCGATTAACATCAGGGGAATGACTGATGTTAATCGGGTCTTGATTCGCTTGACGCTGCTG | 6.22 | 4.83
15 | CCGATTAACATCAAAAAAGACCCTGATGTTAATCGGGTCTTGATTCGCTTGACGCTGCTG | 3.81 | 3.95
16 | CCGATTAACATCACCCACTTCCCTGATGTTAATCGGGTCTTGATTCGCTTGACGCTGCTG | 2.13 | 1.86
17 | CCGATTAACATCACACCCCCCCCTGATGTTAATCGGGTCTTGATTCGCTTGACGCTGCTG | 3.66 | 3.76
18 | CCGATTAACATCAGGAATCTACCTGATGTTAATCGGGTCTTGATTCGCTTGACGCTGCTG | 1.79 | 2.27
19 | CCGATTAACATCAACGTATTCCCTGATGTTAATCGGGTCTTGATTCGCTTGACGCTGCTG | 3.53 | 1.19
20 | CCGATTAACATCACGGGAACCCCTGATGTTAATCGGGTCTTGATTCGCTTGACGCTGCTG | 2.26 | 3.43
21 | CCGATTAACATCAGGACTGTCCCTGATGTTAATCGGGTCTTGATTCGCTTGACGCTGCTG | 2.57 | 3.92

Row | Sequence | binding signal [1] [z-score] | binding signal (GST-Hu-p50) [z-score]
22 | CCGATTAACATCACGGGAGTTCCTGATGTTAATCGGGTCTTGATTCGCTTGACGCTGCTG | 1.6 | 2.24
23 | CCGATTAACATCAGGATATTCCCTGATGTTAATCGGGTCTTGATTCGCTTGACGCTGCTG | 4.19 | 3.1
24 | CCGATTAACATCACTACTTTCCCTGATGTTAATCGGGTCTTGATTCGCTTGACGCTGCTG | 5.24 | 3.06
25 | CCGATTAACATCAGGGTTTTTTATGATGTTAATCGGGTCTTGATTCGCTTGACGCTGCTG | 4.61 | 4.89
26 | CCGATTAACATCACGGGGTTCCCTGATGTTAATCGGGTCTTGATTCGCTTGACGCTGCTG | 1.48 | 2.59
27 | CCGATTAACATCAACAGGGAAAATGATGTTAATCGGGTCTTGATTCGCTTGACGCTGCTG | 5.98 | 3.34
28 | CCGATTAACATCAAAAATCCCATTGATGTTAATCGGGTCTTGATTCGCTTGACGCTGCTG | 1.88 | 3.48
29 | CCGATTAACATCAAGTGTTTCCCTGATGTTAATCGGGTCTTGATTCGCTTGACGCTGCTG | 3.36 | 1.3
30 | CCGATTAACATCACGGTATTTCCTGATGTTAATCGGGTCTTGATTCGCTTGACGCTGCTG | 1.75 | 1.48
31 | CCGATTAACATCAGGGGAGAACCTGATGTTAATCGGGTCTTGATTCGCTTGACGCTGCTG | 5.63 | 4.26
32 | CCGATTAACATCAAGTACCCCCCTGATGTTAATCGGGTCTTGATTCGCTTGACGCTGCTG | 4.15 | 3.94
33 | CCGATTAACATCAATGTCCCCCCTGATGTTAATCGGGTCTTGATTCGCTTGACGCTGCTG | 4.42 | 3.89
34 | CCGATTAACATCACTGGGAAAACTGATGTTAATCGGGTCTTGATTCGCTTGACGCTGCTG | 3.57 | 2.39
35 | CCGATTAACATCAATACACCCCCTGATGTTAATCGGGTCTTGATTCGCTTGACGCTGCTG | 4.34 | 4.34
36 | CCGATTAACATCAAAACAATCCCTGATGTTAATCGGGTCTTGATTCGCTTGACGCTGCTG | 1.53 | 2.64
37 | CCGATTAACATCAGGTACTTCCATGATGTTAATCGGGTCTTGATTCGCTTGACGCTGCTG | 5.91 | 2.98
38 | CCGATTAACATCAGGAGTCCCCATGATGTTAATCGGGTCTTGATTCGCTTGACGCTGCTG | 4.11 | 4.86
39 | CCGATTAACATCAAAGGTCCCCCTGATGTTAATCGGGTCTTGATTCGCTTGACGCTGCTG | 4.32 | 3.35
40 | CCGATTAACATCAGGGGGTTAACTGATGTTAATCGGGTCTTGATTCGCTTGACGCTGCTG | 4.34 | 4.57
41 | CCGATTAACATCAATTTTCCCAATGATGTTAATCGGGTCTTGATTCGCTTGACGCTGCTG | 4.62 | 3.18
42 | CCGATTAACATCAGGGGGGCACCTGATGTTAATCGGGTCTTGATTCGCTTGACGCTGCTG | 2 | 3.33

Row | Sequence | binding signal [1] [z-score] | binding signal (GST-Hu-p50) [z-score]
43 | CCGATTAACATCACAAAAATCCCTGATGTTAATCGGGTCTTGATTCGCTTGACGCTGCTG | 5.52 | 5.26
44 | CCGATTAACATCAGGAGTCTCCCTGATGTTAATCGGGTCTTGATTCGCTTGACGCTGCTG | 1.4 | 1.4
45 | CCGATTAACATCACAATACCCCCTGATGTTAATCGGGTCTTGATTCGCTTGACGCTGCTG | 5.97 | 4.87
46 | CCGATTAACATCAGGGAAAATGATGATGTTAATCGGGTCTTGATTCGCTTGACGCTGCTG | 6.52 | 2.44
47 | CCGATTAACATCAAGAGTTTCCCTGATGTTAATCGGGTCTTGATTCGCTTGACGCTGCTG | 4.9 | 3.64
48 | CCGATTAACATCAAGGAAAAACCTGATGTTAATCGGGTCTTGATTCGCTTGACGCTGCTG | 1.47 | 1.12
49 | CCGATTAACATCACCCCAGCCCCTGATGTTAATCGGGTCTTGATTCGCTTGACGCTGCTG | 1.91 | 2.68
50 | CCGATTAACATCACATACTCCCCTGATGTTAATCGGGTCTTGATTCGCTTGACGCTGCTG | 4.25 | 3.33
51 | CCGATTAACATCAAGGGATCCCCTGATGTTAATCGGGTCTTGATTCGCTTGACGCTGCTG | 6.37 | 5.23
52 | CCGATTAACATCAAAATTCCCGGTGATGTTAATCGGGTCTTGATTCGCTTGACGCTGCTG | 6.06 | 4.89
53 | CCGATTAACATCAGGGCCCCCCCTGATGTTAATCGGGTCTTGATTCGCTTGACGCTGCTG | 3.34 | 4.39
54 | CCGATTAACATCACAAACGGGGCTGATGTTAATCGGGTCTTGATTCGCTTGACGCTGCTG | 1.73 | 2.88
55 | CCGATTAACATCAGGGAAAGTAATGATGTTAATCGGGTCTTGATTCGCTTGACGCTGCTG | 5.14 | 3.58
56 | CCGATTAACATCAAGGGGGGTGGTGATGTTAATCGGGTCTTGATTCGCTTGACGCTGCTG | 4.43 | 4.27
57 | CCGATTAACATCAAGGGATTCCCTGATGTTAATCGGGTCTTGATTCGCTTGACGCTGCTG | 4.98 | 3.73
58 | CCGATTAACATCAGGTTTTTCCATGATGTTAATCGGGTCTTGATTCGCTTGACGCTGCTG | 1.02 | 1.41
59 | CCGATTAACATCACGGAAAACCCTGATGTTAATCGGGTCTTGATTCGCTTGACGCTGCTG | 1.92 | 2.12
60 | CCGATTAACATCAAAATTCCCATTGATGTTAATCGGGTCTTGATTCGCTTGACGCTGCTG | 5.71 | 4.55
61 | CCGATTAACATCACCTCTTTCCCTGATGTTAATCGGGTCTTGATTCGCTTGACGCTGCTG | 3.91 | 2.44
62 | CCGATTAACATCAACCACCCCCTTGATGTTAATCGGGTCTTGATTCGCTTGACGCTGCTG | 3.4 | 4.03
63 | CCGATTAACATCAGACCTCCCCCTGATGTTAATCGGGTCTTGATTCGCTTGACGCTGCTG | 4.4 | 3.87
